The nature of test [1]: viability loss in pontine glioma line – cell-based, SU-DIPG-XVII, MIPE5.0, CellTiter-Glo, qHTS, dose response (AID 1347060; cut-off not given, nearly all actives have AC50 up to about 26 µM;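 for AC50: cells exposed to compound for 48 hours before viability readout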). Conditions: CellTiter-Glo ATP luminescence.
A short description of test [2]: viability loss in pontine glioma line – cell-based, SU-DIPG-IV, MIPE4.0, CellTiter-Glo, qHTS, dose response (AID 1347063; cut-off not given, nearly all actives have AC50 up to about 30 µM;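 note: compound exposure lasted 48 hours before the viability readout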). The conditions noted are these: CellTiter-Glo ATP luminescence.
Test [3] can be described thus: viability loss in pontine glioma line – cell-based, SU-DIPG-XIII, MIPE5.0, CellTiter-Glo, qHTS, dose response (AID 1347064; cut-off not given, nearly all actives have AC50 up to about 23 µM;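 for AC50: cells exposed to compound for 48 hours before the viability read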). The conditions noted are these: CellTiter-Glo ATP luminescence.
The nature of test [4]: viability loss in pontine glioma line – cell-based, SU-DIPG-XXV, MIPE5.0, CellTiter-Glo, qHTS, dose response (AID 1347065; cut-off not given, nearly all actives have AC50 up to about 26 µM;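 note: cells exposed to compound for 48 hours before ATP readout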). The conditions noted are these: CellTiter-Glo ATP luminescence.
Test [5] is described as follows: JHH-DIPG-1 glioma cell viability, MIPE5.0 library, CellTiter-Glo luminescence, qHTS (AID 1347067; cut-off not given, nearly all actives have AC50 up to about 26 µM;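 note: cells exposed to compound for 48 hours before readout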). The conditions noted are these: JHH-DIPG-1 glioma viability, CellTiter-Glo ATP luminescence.
Test [6] in a line: growth inhibition of DIPG cells – cell-based, MIPE5.0 library, qHTS (AID 1347068; cut-off not given, nearly all actives have IC50 up to about 30 µM;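 for IC50: cells exposed to compound for 48 hours before viability readout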). Conditions: SU-DIPG-XXV viability.
Test [7] can be described thus: viability loss in pontine glioma line – cell-based, JHH-DIPG-1, MIPE4.0, CellTiter-Glo, qHTS, dose response (AID 1347062; cut-off not given, nearly all actives have AC50 up to about 27 µM). Conditions: JHH-DIPG-1 viability, CellTiter-Glo ATP luminescence.
Test [8] can be described thus: growth inhibition of DIPG cells – cell-based, MIPE4.0 library, CellTiter-Glo luminescence, qHTS (AID 1347066; cut-off not given, nearly all actives have AC50 up to about 30 µM;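 note: cells exposed to compound for 48 hours before readout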). The conditions noted are these: SU-DIPG-VI viability, CellTiter-Glo ATP luminescence.
The nature of test [9]: viability loss with induced miR-34 in A549 – imaging, A549 dox-inducible miR-34, nuclei and caspase counts, primary screen (AID 1347080;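 active = compounds whose cell count with miR-34 switched on is under 0.7 times the count with it off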). The conditions noted are these: A549 miR-34 inducible, Hoechst nuclei count, 48 h.
Test [10] in a line: compounds altering HSF1 focus formation in cells – imaging, Selleck Cancer Library (AID 1347162; in the data active = plate-normalised HSF1 focus index below about 0.46). The conditions noted are these: human cells, HSF1 nuclear foci imaging, at 10 µM; SSMD: measured here: HSF1 foci SSMD mean; cell count: measured here: cell number; plate-normalised HSF1 focus index: stronger effect = lower value.
Test [11] can be described thus: MELAS cybrid and Rieske KO viability enhancers – cell-based, MELAS cybrids, Rieske KO mouse fibroblasts, CellTiter-Glo, primary screen (AID 1508586;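 active = mean z-score across replicates of 1.96 or higher in either the MELAS or the Rieske mutant cell line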;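 note: z relative to plate mean and SD of compound and empty wells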). Conditions: low glucose.
Test [12] in a line: drug combination growth inhibition, ovarian cancer – cell-based, oncology-focused library, rucaparib conditional, profiling panel (AID 1508598). Conditions: patient-derived ovarian cancer cells, CellTiter-Glo viability, 144 h, stronger effect = lower value.
The mark [13] stands for this setting: stronger effect = lower value, cell number ratio, induced over uninduced.
The mark [14] stands for this setting: measured here: relative caspase fold change +Dox/-Dox.
Where [15] appears, read: measured here: total cells with miR-34 induction, stronger effect = lower value.
Setting [16] is: measured here: total cells without miR-34 induction.

Values joined by “and” are separate entries in the source; they are usually repeats but may differ in a detail not shown here. Identical values can stand only once. Inconclusive results are not listed. Active and inactive are the calls of the source.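 Rule for the calls, unless noted: active = normalized viability below 100% at a tested concentration; inactive = the rest.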

On to `CC(N[C@H]1CCCC[C@@H]1NC(=O)c1ccc(Cl)cc1)c1cccc2ccccc12` (stereo partly drawn), for which the AC50 is 8.33 µM (active) in test [1]; 0.148 µM (active) in test [2]; 7.42 µM (active) in test [3]; 8.33 µM (active) in [4]; 9.34 µM (active) in test [5]. Also, the concentration for half-maximal inhibition (IC50) in [6] was 16.6 µM (active).
`Clc1ccc(COC(Cn2ccnc2)c2ccc(Cl)cc2Cl)c(Cl)c1` (stereo not drawn): the AC50 in [1] is 26.3 µM (active); in test [4] it was 23.5 µM (active); in [5] it was 20.9 µM (active). The compound was called inactive in [7].
In the case of `CC(C)C[C@@H](N)[C@H](O)C(=O)N[C@H](C(=O)N[C@H](C(=O)N[C@@H](CC(=O)O)C(=O)O)C(C)C)C(C)C`, the compound was classed as inactive in test [1], in test [2], in test [3], in test [4], in [8] and in test [5]. In addition, the outcome in test [6] was inactive.
For `CCN(CC)CCCCNc1ncc2c(n1)N(C)C(=O)N(c1c(Cl)c(OC)cc(OC)c1Cl)C2`, the AC50 is 0.59 µM (active) in [1], 18.7 µM (active) in test [2], 0.263 µM (active) in [3] and 0.372 µM (active) in [4]. Besides, in [6], the IC50 was 7.42 µM (active).
In the case of `COc1ccc2c(c1)CC[C@@H]1[C@@H]2CC[C@]2(C)[C@@H](NCCCCCCN3C(=O)C=CC3=O)CC[C@@H]12`, the outcome in test [1], in test [2], in test [3], in [4], in test [8] and in [5] was inactive. Besides, in [6], the outcome was inactive. Also, the fold change in test [9] (setting [13]) was 0.933 (inactive) and 0.926 (inactive); in [9] (setting [14]), 1.05 and 1.65. Moreover, the cell count in [9] (setting [15]) is 5880 and 5430; in test [9] (setting [16]), 6300 and 5860.
On to `COc1ccccc1[C@H](c1cccc2ccccc12)[C@@](C)(C#N)C(=O)N1CCC(c2cccc(C(F)(F)F)c2)CC1`, for which the call in test [1], in test [3], in [4], in test [8], in [5] and in test [6] was inactive. Also, in [2], the AC50 is 3.32 µM (active).
For the compound `CC1=C[C@@H]2[C@H]([C@@H](O)C[C@@]3(C)[C@H]2C[C@@H](C)[C@]3(O)C(=O)CO)[C@@]2(C)Cc3cnn(-c4ccccc4)c3C=C12`, the AC50 was 5.25 µM (active) in test [1]; 3.72 µM (active) in [2]; 9.34 µM (active) in [3]; 7.42 µM (active) in [4]; 11.8 µM (active) in test [5]. Besides, the IC50 in test [6] is 16.6 µM (active).
On to `COc1cc2nccc(Oc3ccc(NC(=O)Nc4cc(C)on4)c(Cl)c3)c2cc1OC`, for which the AC50 in test [1] was 8.33 µM (active); in [2] it was 18.7 µM (active); in test [3], 9.34 µM (active); in test [4] it was 5.9 µM (active); in test [5], 14.8 µM (active). For the same compound, the half-inhibitory concentration (IC50) in [6] is 9.34 µM (active). Further, the values for the fold change in test [9] (setting [13]) and in [9] (setting [14]) were 1.35 (inactive) and 0.722, respectively. Further, the figures for the cell count in [9] (setting [15]), in test [9] (setting [16]) and in [10] were 2720, 2010 and 7170, respectively. Moreover, the SSMD in test [10] came out at 3.28. Also, the plate-normalised HSF1 focus index in test [10] is 1.19 (inactive). The z-score is -0.36 (inactive) in test [11] (MELAS cybrid survival, CellTiter-Glo 48 h, stronger effect = higher value) and 0.933 in test [11] (Rieske KO mouse fibroblast survival, CellTiter-Glo 72 h). Moreover, the viability in test [12] (at 0.000305 µM, OCI-C5x cells, with rucaparib 10 µM, 100% = cells with rucaparib alone) is 115% (inactive); in [12] (at 0.000305 µM, OCI-C5x cells, without rucaparib) it was 105% (inactive); in [12] (at 0.000305 µM, OCI-P5x cells, with rucaparib 20 µM, 100% = cells with rucaparib alone), 104% (inactive); in test [12] (at 0.000305 µM, OCI-P5x cells, without rucaparib), 96.5% (active); in [12] (at 0.00122 µM, OCI-C5x cells, with rucaparib 10 µM, 100% = cells with rucaparib alone), 109% (inactive); in test [12] (at 0.00122 µM, OCI-C5x cells, without rucaparib) it was 100% (active). The viability in test [12] (at 0.00122 µM, OCI-P5x cells, with rucaparib 20 µM, 100% = cells with rucaparib alone) is 101% (inactive); in test [12] (at 0.00122 µM, OCI-P5x cells, without rucaparib), 94.7% (active); in [12] (at 0.00488 µM, OCI-C5x cells, with rucaparib 10 µM, 100% = cells with rucaparib alone), 107% (inactive); in test [12] (at 0.00488 µM, OCI-C5x cells, without rucaparib), 106% (inactive); in test [12] (at 0.00488 µM, OCI-P5x cells, with rucaparib 20 µM, 100% = cells with rucaparib alone), 92.6% (active); in test [12] (at 0.00488 µM, OCI-P5x cells, without rucaparib), 93.9% (active). Besides, the viability is 113% (inactive) in test [12] (at 0.0195 µM, OCI-C5x cells, with rucaparib 10 µM, 100% = cells with rucaparib alone); 96.2% (active) in [12] (at 0.0195 µM, OCI-C5x cells, without rucaparib); 98.1% (active) in [12] (at 0.0195 µM, OCI-P5x cells, with rucaparib 20 µM, 100% = cells with rucaparib alone); 86.6% (active) in test [12] (at 0.0195 µM, OCI-P5x cells, without rucaparib); 113% (inactive) in test [12] (at 0.0781 µM, OCI-C5x cells, with rucaparib 10 µM, 100% = cells with rucaparib alone); 88.6% (active) in [12] (at 0.0781 µM, OCI-C5x cells, without rucaparib). Further, the viability is 92.2% (active) in [12] (at 0.0781 µM, OCI-P5x cells, with rucaparib 20 µM, 100% = cells with rucaparib alone); 87.4% (active) in test [12] (at 0.0781 µM, OCI-P5x cells, without rucaparib); 133% (inactive) in test [12] (at 0.313 µM, OCI-C5x cells, with rucaparib 10 µM, 100% = cells with rucaparib alone); 109% (inactive) in [12] (at 0.313 µM, OCI-C5x cells, without rucaparib); 88.2% (active) in [12] (at 0.313 µM, OCI-P5x cells, with rucaparib 20 µM, 100% = cells with rucaparib alone); 91.5% (active) in test [12] (at 0.313 µM, OCI-P5x cells, without rucaparib). Further, the viability in test [12] (at 1.25 µM, OCI-C5x cells, with rucaparib 10 µM, 100% = cells with rucaparib alone) was 138% (inactive); in [12] (at 1.25 µM, OCI-C5x cells, without rucaparib), 93.1% (active); in test [12] (at 1.25 µM, OCI-P5x cells, with rucaparib 20 µM, 100% = cells with rucaparib alone) it was 81.9% (active); in test [12] (at 1.25 µM, OCI-P5x cells, without rucaparib), 86.1% (active); in test [12] (at 5 µM, OCI-C5x cells, with rucaparib 10 µM, 100% = cells with rucaparib alone) it was 150% (inactive); in test [12] (at 5 µM, OCI-C5x cells, without rucaparib), 104% (inactive). Moreover, the viability is 70.8% (active) in [12] (at 5 µM, OCI-P5x cells, with rucaparib 20 µM, 100% = cells with rucaparib alone) and 82.8% (active) in test [12] (at 5 µM, OCI-P5x cells, without rucaparib).

These data come from PubChem BioAssay.
